{"source": "PubChem BioAssay AID1224853", "about": "(National Center for Advancing Translational Sciences (NCATS), 2016)", "note": "Records with an inconclusive call do not appear. Entries that show only a call come without a potency. Calls of active or inactive are those of the source. Calls follow the shape of the dose curve; as a rule, active = well fitted inhibition curve with a large enough effect; inconclusive = small, poorly fitted or top-dose-only effect; inactive = no such curve, though single readings can be large or run the other way."}
{"assay": "Confirmation assay for measurement of the activity of small molecule inhibitors on Zika virus induced Caspase-3 activity in human astrocytoma cells", "conditions": "SNB-19 ZIKV-induced caspase-3/7, luminescence, 6 h; series mostly up to 46.1 µM", "from_the_text": "National Center for Advancing Translational Sciences [NCATS] Johns Hopkins University School of Medicine Florida State University Assay Overview: Increase in the Caspase-3 activity indicates an activation of apoptosis cell death pathway caused by Zika virus infection in certain types of neuronal cells including human neural progenitor cells (hNPCs), astrocytes, and astrocytoma cell line (SNB-19). This cell-based caspase-3 activity assay measures the increased caspase-3 activity in the astrocytoma cell line (SNB-19) after a 6-hour Zika virus infection with a luminescence readout. A decrease in the luminescence signal in this assay by small molecule treatment indicates an inhibitory effect of that small molecule on the Zika virus induced caspase-3 activity that may correlate with its effect on reduction of Zika virus caused cell death.\nAssay Protocol Summary: The medium for SNB-19 cells is composed of RPMI 1640 (ATCC, Cat.# 30-2001), 10% fetal bovine serum (FBS) (GE healthcare Life Sciences, Cat.# SH30071.03), and 1% Pen/Strep (Gibco, Cat.# 15140-122). A Caspase-Glo 3/7 assay kit (catalog number G8092; Promega, Madison, WI) was used to detect caspase-3 activity induced by Zika virus infection in human cells. The reagent mixture was reconstituted as described in the protocol from the manufacturer. Polystyrene tissue culture treated and PDL coated white plates were obtained from Greiner Bio-One (Monroe, NC). Cells were seeded in 384- or 1536-well assay plates and cultured at 37 C with 5% CO2 for 16 to 20 hours. The typical cell seeding density in the 1536-well plate assay is 250 cells/well in 3ul medium for SNB-19 cells in tissue culture treated plates. Compounds were added to cells and incubated for one hour before addition of ZIKV solution to cells (2 FFU/cell). After incubation at 37 C with 5% CO2 for 6 hours, the reagent mixture of Caspase-Glo 3/7 assay kit was added to each well, followed by incubation at room temperature for 30 minutes. The luminescence intensity of the assay plates was measured using a ViewLux plate reader (PerkinElmer). Data were normalized by using the cell-containing wells without ZIKV as a negative control (0% induction of caspase 3/7 activity) and wells containing ZIKV infected cells (Caspase-3 activity induced) as a positive control (100% induction of caspase 3 activity). The percentage inhibitions of the increased Caspase-3 activity by small molecule inhibitors were then calculated."}
{"smiles": "S=C(SSC(=S)N1CCCCC1)N1CCCCC1", "Potency": "inactive"}
{"smiles": "CC(C)[N+](C)(CCC(C(N)=O)(c1ccccc1)c1ccccc1)C(C)C", "Potency": "inactive"}
{"smiles": "CC(C)N[C@@H]1CCn2c(=O)[nH]c3cccc(c32)[C@@H]1O", "Potency": "inactive"}
{"smiles": "O=S(=O)(CC1CS1)c1ccc(Oc2ccccc2)cc1", "note": "(centres undefined)", "Potency": "inactive"}
{"smiles": "CC(O)CN1CCN(CC(=O)[O-])CCN(CC(=O)[O-])CCN(CC(=O)[O-])CC1.[Gd+3]", "note": "(centres undefined)", "Potency": "inactive"}
{"smiles": "Oc1ccc([C@H]2CNCc3c2ccc(O)c3O)cc1O", "Potency": "inactive"}
{"smiles": "Cc1ccc([N+](=O)[O-])[c]2c1[O][Hg]2", "Potency": "10.9 µM (active)"}
{"smiles": "COP(=S)(OC)SCN1C(=O)c2ccccc2C1=O", "Potency": "inactive"}
{"smiles": "O=C1C=CC[C@@H]2[C@H]3CCCN4CCC[C@@H](CN12)[C@@H]34", "Potency": "inactive"}
{"smiles": "CC(C)[C@H]1C(=O)N[C@H](CO)Cc2c[nH]c3cccc(c23)N1C", "Potency": "inactive"}
{"smiles": "O=C1CCC[C@@H]2[C@H]3CCCN4CCC[C@@H](CN12)[C@@H]34", "Potency": "inactive"}
{"smiles": "COC1(CS(=O)c2ccccc2)CCN(CCc2c[nH]c3ccc(F)cc23)CC1", "note": "(centres undefined)", "Potency": "inactive"}
{"smiles": "O=C(Nc1ccc(Br)cc1)c1cc(Br)cc(Br)c1O", "Potency": "6.9 µM (active)"}
{"smiles": "O=c1c2ccccc2[se]n1-c1ccccc1", "Potency": "17.3 µM (active)"}
